# Bioassay records from PubChem BioAssay.
# Hits are enriched below; roughly 4.3% of the tested compounds scored in any of these assays.
# MITF TRPM1 inh = inhibitors of MITF-dependent TRPM1 promoter reporter, primary screen, cell-based, SK-MEL-5, single point, luciferase; AID 488899, 2010; SK-MEL-5 TRPM1 promoter luciferase, 24 h; 0.83% of 330,000 active; inhibition, % at 12.5 µM;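 active = mean inhibition across replicates of 60% or more, whatever share of single replicates reaches that level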
# HIF-2a inh = HIF-2a reporter inhibitors, primary screen, luminescence, 786-0 RCC cells; inhibition, % at 18.8 µM; 0.72% of 360,000 active; 786-0 RCC cells HIF-2a reporter, luciferase luminescence, overnight; AID 624352, 2012;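 active = inhibition of the luminescence signal of 40% or more relative to plate controls, in a single-dose primary screen at 18.75 µM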
# CF NFkB inh = inhibitors of PAF-induced NF-kB signaling, primary screen, cell-based, GFP fluorescence, uHTS; 0.86% of 360,000 active; AID 588850, 2011; KKLEB NF-kB-GFP reporter, GFP fluorescence overnight; inhibition, % at 5 µM;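 active = at least 50% inhibition at 5 µM, scaled per plate between neutral and stimulator controls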;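 also: PAF is a Pseudomonas aeruginosa culture filtrate used as stimulus; plate controls were PAF-stimulated DMSO wells for no effect and unstimulated DMSO wells for full effect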
# CHOP inhibitor = inhibitors of CHOP promoter induction, primary screen, cell-based, unfolded protein response, luciferase reporter; 3.8% of 220,000 active; inhibition, % at 10 µM; CHO-K1 CHOP-promoter luciferase, tunicamycin-induced, 15-18 h; AID 2732, 2010;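 active = compounds that reduced the stress-induced luciferase reporter signal by more than about 70% of percent inhibition, limit read from the data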;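 also: 0% = tunicamycin plus vehicle and 100% = wells without tunicamycin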
# Peg3 prom inh-1 = Peg3 promoter-driven luciferase inhibitors, primary screen, cell-based, HeLa, luciferase luminescence; 1.7% of 360,000 active; HeLa PEG-Prom luciferase reporter, overnight; AID 588405, 2011; inhibition, % at 20 µM;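 active = inhibition of at least 50% at 20 µM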
# KKLEB cytotox = cytotoxicity in KKLEB CF airway cells, primary screen, cytotoxicity control for CF NF-kB inhibitor project, cell-based, uHTS, fluorescence assay plates; KKLEB CF airway cells viability, ATPlite luminescence, overnight; active compounds read low; cells stimulated with P. aeruginosa culture filtrate; activity change (cytotoxicity), % at 5 µM; 0.36% of 360,000 active; AID 602141, 2011;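 active = corrected activity change at or below -50% at 5 µM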
# CHOP inh conf = retest of CHOP induction inhibitors, confirmation, cell-based. shares compounds with CHOP inhibitor. CHO-CHOP promoter luciferase reporter, tunicamycin-induced, luminescence. inhibition, % at 10 µM. 45% of 2,100 active;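 active = mean of three repeat readings of reporter signal inhibition above a set limit, cut at about 70% in these data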;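 also: 0% = tunicamycin plus vehicle and 100% = wells lacking tunicamycin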
# Peg3 prom inh-2 = Peg3 promoter reporter inhibitors, retest, confirmation, cell-based, HeLa, luciferase reporter, single concentration; inhibition, % at 20 µM; HeLa PEG-Prom luciferase reporter, luminescence, overnight; AID 602417, 2012; shares compounds with Peg3 prom inh-1; 84% of 1,300 active;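 active = at 20 µM dose, 40% or more inhibition averaged across four replicates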
# CF NFkB conf = inhibitors of PAF-induced NF-kB signaling, retest, confirmation, cell-based, GFP fluorescence, single concentration. KKLEB CF airway cells, overnight. shares compounds with CF NFkB inh. inhibition, % at 5 µM. 64% of 1,300 active; in the data active = inhibition above about 40%;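 also: stimulus PAF is a Pseudomonas aeruginosa filtrate and not platelet activating factor; plate controls were DMSO wells with stimulus for no effect and unstimulated DMSO wells for full effect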
# Mdm2-MdmX confirm = retested Mdm2-MdmX interaction blockers, confirmation, cell-based, luminescence, single concentration, set 2; SaOS-2 split-luciferase Mdm2/MdmX complementation; 99% of 740 active; inhibition, % at 8 µM; shares compounds with HIF-2a inh;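 active = mean inhibition of the luminescence signal across two replicates at or above 26 percent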
# Target sequence (O15151 whole entry, looked up): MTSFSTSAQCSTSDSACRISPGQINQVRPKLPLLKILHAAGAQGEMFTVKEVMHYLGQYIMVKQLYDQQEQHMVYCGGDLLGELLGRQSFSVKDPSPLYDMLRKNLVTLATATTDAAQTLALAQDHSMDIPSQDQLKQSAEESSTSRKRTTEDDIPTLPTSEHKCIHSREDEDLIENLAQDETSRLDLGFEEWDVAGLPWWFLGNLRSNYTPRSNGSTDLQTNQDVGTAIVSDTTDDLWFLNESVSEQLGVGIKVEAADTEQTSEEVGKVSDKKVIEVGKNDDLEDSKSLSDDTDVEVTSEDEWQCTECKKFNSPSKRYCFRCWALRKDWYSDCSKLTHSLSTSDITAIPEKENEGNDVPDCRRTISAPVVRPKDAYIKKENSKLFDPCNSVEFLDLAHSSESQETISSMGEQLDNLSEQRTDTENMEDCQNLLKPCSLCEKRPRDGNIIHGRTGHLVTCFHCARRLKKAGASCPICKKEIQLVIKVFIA
# Target sequence (Q00987 whole entry, looked up): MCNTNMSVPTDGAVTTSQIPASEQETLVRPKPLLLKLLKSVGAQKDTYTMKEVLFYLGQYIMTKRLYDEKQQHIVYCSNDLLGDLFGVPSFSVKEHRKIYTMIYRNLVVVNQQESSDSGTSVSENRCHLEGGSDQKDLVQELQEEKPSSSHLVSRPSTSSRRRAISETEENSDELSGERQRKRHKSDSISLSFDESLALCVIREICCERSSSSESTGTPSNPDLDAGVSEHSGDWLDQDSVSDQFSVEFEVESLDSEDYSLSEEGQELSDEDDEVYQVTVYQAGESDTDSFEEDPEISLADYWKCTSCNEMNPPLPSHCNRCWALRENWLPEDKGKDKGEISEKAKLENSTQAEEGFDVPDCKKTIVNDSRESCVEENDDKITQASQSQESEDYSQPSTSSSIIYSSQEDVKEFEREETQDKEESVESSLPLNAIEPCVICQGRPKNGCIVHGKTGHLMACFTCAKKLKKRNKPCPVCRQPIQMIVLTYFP
# HIF-2a conf = HIF-2a reporter inhibitor retest, confirmation, luminescence, 786-0 RCC cells. shares compounds with HIF-2a inh. 56% of 1,800 active. inhibition, % at 18.8 µM. HIF-2a luciferase reporter luminescence, overnight;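 active = mean inhibition across four replicates of at least 40 percent at the single tested concentration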
# HIF-1a counter = HIF-1a luciferase reporter signal reduction – MiaPaCa-2 cells, single concentration, counter-screen for HIF-2a inhibitor project, confirmation; AID 651589, 2012; inhibition, % at 18.8 µM; 72% of 1,800 active; MiaPaCa-2 HIF-1a luciferase reporter, desferoxamine, overnight; shares compounds with HIF-2a inh;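 active = mean inhibition of the reporter signal across four replicates at the single tested dose of 50% or more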
# Starred values were filed as active, the others as inactive; x = not tested or not shown.
SMILES,MITF TRPM1 inh,HIF-2a inh,CF NFkB inh,CHOP inhibitor,Peg3 prom inh-1,KKLEB cytotox,CHOP inh conf,HIF-2a conf,HIF-1a counter,others
NC1=NC[C@H](Cc2ccc(O)cc2)N1CCc1cc(C(F)(F)F)cc(C(F)(F)F)c1,14,13,-32,38,-6,14,x,x,x,
Cc1oc2cc(OC(C)C(=O)O)ccc2c(=O)c1Oc1ccccc1 (stereo not given),7,15,1,-7,2,-3,x,x,x,
CCOC(=O)N1CCN(C(=O)c2ccc(Cn3c(=S)[nH]c4cc(OCC)c(OCC)cc4c3=O)cc2)CC1,50,25,-1,28,11,0,x,x,x,
Cc1cc(C2(c3ccc(O)c(C)c3)C(=O)Nc3ccccc32)ccc1O,35,45*,0,105*,80*,4,119*,22,69*,
COc1ccc(CNC(=O)COc2ccc(S(=O)(=O)N3CCOCC3)cc2C)cc1,7,10,-1,x,18,5,x,x,x,
CCOC(=O)C1=C[C@@H](CC)N(S(=O)(=O)c2ccccc2)[C@H]1c1ccccc1,x,2,-12,x,30,4,x,x,x,
Nc1ccc2oc(-c3cc(Br)ccc3Cl)nc2c1,49,61*,-26,97*,-55,17,74*,90*,50,
COc1ccc(C(=O)/C=C/C(=O)N(CC(=O)NC2CCCCC2)Cc2cccs2)c(O)c1,105*,95*,35,108*,105*,-16,119*,95*,101*,
CCOC(=O)[C@]12CCCC=C1N(Cc1cccc3ccccc13)C(=O)[C@H](CC(=O)N1CCN(C(=O)c3ccco3)CC1)C2,x,-18,x,x,x,x,x,x,x,
C=CCC(Nc1ccccc1)C12C=CC(O1)C(C(=O)OC)=C2C(=O)OC (stereo not given),80*,92*,38,112*,92*,-24,42,94*,98*,
O=[N+]([O-])c1ccc(S(=O)(=O)CC(CN2CCCCC2)N2CCCCC2)cc1 (stereo not given),81*,27,81*,105*,108*,-43,95*,x,x,Mdm2-MdmX confirm=103*
Cc1cccc(OCc2n(CC(=O)OC3CC(C)CCC3C(C)C)c3ccccc3[n+]2C)c1 (stereo not given),96*,96*,69*,109*,103*,-57*,78*,27,106*,Mdm2-MdmX confirm=102*
CCOc1ccc(/C=N/N2C(=O)C(CC(=O)Nc3ccc(F)cc3F)SC2=NC)cc1OC (stereo not given),41,49*,10,106*,14,3,14,-4,-6,
O=S1(=O)C=C(Sc2nnc(-c3ccccc3)o2)c2ccccc21,96*,95*,97*,x,110*,-72*,125*,x,x,Mdm2-MdmX confirm=100*
COC(=O)c1cc2sc(Cl)cc2n1CC(=O)Nc1ccc(OC)c(OC)c1OC,0,12,-24,27,8,10,x,x,x,
COc1ccccc1-c1cc(C(F)(F)F)nc(S(=O)(=O)CCCC(=O)NCc2ccc(F)cc2)n1,90*,80*,95*,100*,107*,-88*,-95,71*,102*,Mdm2-MdmX confirm=103*
Cc1ccc(C)c(-n2nnnc2Sc2nnnn2-c2ccccc2)c1,21,29,92*,x,96*,-68*,24,x,x,Mdm2-MdmX confirm=103*
Cc1ccc(Oc2c(C(N)=O)cc([N+](=O)[O-])cc2[N+](=O)[O-])cc1,92*,94*,85*,108*,106*,-95*,-16,74*,102*,Mdm2-MdmX confirm=102*
O=c1cc(C(Cl)(Cl)Cl)oc2c1ccc1ccccc12,69*,35,6,100*,106*,8,-10,x,x,Mdm2-MdmX confirm=103*
Cc1ccc(C2(c3ccc(C)cc3)CC2C(=O)Nc2ccc([N+](=O)[O-])cc2O)cc1 (stereo not given),74*,-18,84*,107*,53*,-85*,78*,x,x,Mdm2-MdmX confirm=95*
CCOc1ccccc1NC(=O)COC(=O)c1cnc(C)cn1,x,6,3,x,2,9,x,x,x,
CN(C)CCNc1ccc(-c2nn(C)c(=O)c3ccccc23)cc1[N+](=O)[O-],1,24,0,-10,3,2,x,x,x,
CC(C)(C)NC(=O)NC(=O)COC(=O)c1ccc(OC(F)F)cc1,-9,11,-9,11,10,13,x,x,x,
COc1cccc(NC(=O)Nc2nnc(-c3ccccc3SCc3ccccc3)s2)c1,14,-4,6,62,4,-15,x,x,x,
COc1cc(NS(=O)(=O)c2ccc(NC(=S)Nc3ccccc3)cc2)nc(OC)n1,1,-7,-1,x,4,-9,x,x,x,
COc1ccc2c(c1)c1ccc3c(c1n2C)C(=O)C=CC3=O,92*,78*,-1,104*,104*,-4,41,x,x,Mdm2-MdmX confirm=102*
CCN(CC)S(=O)(=O)c1cc(C(=O)Nc2cc(C)[nH]n2)ccc1Cl,-80,-170,10,x,-186,-7,x,x,x,
Cc1ccc(C)c(S(=O)(=O)ON2C(=O)c3ccccc3C2=O)c1,40,68*,-8,106*,56*,-13,106*,57*,2,
S=C(Nc1ccccc1Oc1ccccc1)Nc1cccc(Cl)c1Cl,-4,6,-22,35,7,16,x,x,x,
Cc1ccc(CNC(=O)[C@H](C)NC(=O)C2CCN(C(=O)[C@@H]3CCCN3C(=O)OC(C)(C)C)CC2)cc1,0,3,-56,x,-15,5,x,x,x,
